TDP1 cell noCPT: qHTS for Inhibitors of human tyrosyl-DNA phosphodiesterase 1 (TDP1): qHTS in cells in absence of CPT | DT40 Tdp1-/- hTDP1 cells, no CPT, ATP luminescence, 48 h | Potency, µM (doses to about 46.2 µM), most hits filed as inhibitors | actives 15% (n = 420,000); also: nearly all actives have a fitted effect of over 55% in size
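Seeded 400 DT40-hTDP1 cells/well (vehicle DMSO, no 20 nM CPT); pinned compounds; ≥48 hr at 37 °C; CellTiter-Glo luminescence as viability measure.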
HT1080 IDH1KD tx: HT-1080 IDH1 knockdown cell toxicity (counter line) | HT-1080 IDH1 knockdown viability, ATP luminescence, 48 h | actives 2% (n = 360,000) | Potency, µM (series often up to 46.1 µM), most hits filed as cytotoxic
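IDH1KD HT-1080 cells, 750/well, RPMI + 5% FBS; compound pinned after 2 h settling; 48 h, 37 °C; CellTiter-Glo luminescence; % activity normalised to DMSO and no-cell wells; curves fitted, classed by r2 and efficacy.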
HT1080-NT tox: kills 2HG-producing HT-1080-NT fibrosarcoma cells; Potency, µM (titrated, usually from 46.1 µM), hits mostly cytotoxic; HT-1080-NT fibrosarcoma viability, CellTiter-Glo ATP luminescence, 48 h; actives 1.6% (n = 360,000); AID 686970;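 also: NT is the 2HG producing partner of a matched IDH1 knockdown line; nearly all actives have a fitted effect of over 55% in size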
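Luminescent CellTiter-Glo readout after 48 hours of compound exposure at 37 degrees C defined viability of HT-1080-NT cells. Activity was normalized to DMSO wells and cell-free media wells; concentration-response curves were fitted and assigned curve classes.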
TDP1 cell CPT: DT40-hTDP1 cell growth loss with CPT | chicken DT40 Tdp1-/-;hTDP1 cells + 20 nM CPT, ATP luminescence, 48 h | Potency, µM (series often up to 46.2 µM), usual class: inhibitors | actives 12% (n = 420,000); also: nearly all actives have a fitted effect of over 55% in size
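Cell growth measured by CellTiter-Glo luminescence after a minimum 48 h, 37 C compound exposure with 20 nM CPT in Tdp1-knockout DT40 cells stably expressing hTDP1, seeded 400/well; qHTS titration format.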
IL-1B inflam inh: inhibitors of inflammasome signaling (IL-1 beta secretion) | THP-1 LPS/ATP IL-1B secretion, AlphaLISA, 16 h; active compounds read low | activity change, % at 57.5 µM | actives 4.7% (n = 360,000); in the data active = activity change below about -50%; inconclusive = mostly about -30% to -49%
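Secreted IL-1B measured by AlphaLISA bead assay after 16 h compound exposure of THP-1 cells; compounds (final up to 57.5 uM) added 1 h before LPS (250 ng/mL) and ATP (1.25 mM) stimulation; lower signal means less secretion.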
Numbers stand for hits; i = inactive; ? = inconclusive; nt = not tested or not shown; [ ] = another dose, or the depositor's remark. Only some compounds are listed: those with a hit (about 19% of all), similar ones and a draw of the others. Unless noted, calls follow the shape of the dose curve; as a rule, active = well fitted curve in the direction sought with a large enough effect; inconclusive = small, poorly fitted or top-dose-only effect, or another doubt; inactive = no such curve, though single readings can be large; an effect the other way counts as inactive or inconclusive.

SMILES	TDP1 cell noCPT	HT1080 IDH1KD tx	HT1080-NT tox	TDP1 cell CPT	IL-1B inflam inh
NC(=O)c1cc2n(n1)C(C(F)(F)F)CC(c1ccco1)N2 (centres undefined)	i	i	i	i	i
Cc1cc(Cl)ccc1NC(=O)C1CCN(S(C)(=O)=O)CC1	i	i	i	i	i
COc1ccc(S(=O)(=O)NCC(c2ccco2)S(=O)(=O)c2ccc(C)cc2)cc1F (centres undefined)	i	nt	nt	?	nt
COc1ccc(C)cc1NC(=O)C1CCCN(S(=O)(=O)c2cccc3nonc23)C1 (centres undefined)	?	i	i	i	i
COc1ccccc1CNC(=O)C1CCN(Cc2nc(-c3cccc(Cl)c3)oc2C)CC1	?	i	i	21µM	i
CCCn1c2ccccc2c2cnn(CC(=O)NCCc3ccccc3)c(=O)c21	?	nt	nt	23.1µM	nt
O=C(CN1C(=O)NC2(CCCC2)C1=O)Nc1cc(Cl)ccc1N1CCOCC1	i	i	i	i	i
CCOC(=O)c1cc(CC)sc1NC(=O)C(c1ccccc1)c1ccccc1	?	i	i	?	i
Cc1nc(C)n(CC(=O)N2CCOc3ccc(CN4CCN(C)C[C@@H]4c4ccccc4)cc3C2)n1	i	nt	nt	i[9.04 µM]	nt
CC(C)(Oc1ccc(Cl)cc1)C(=O)NCCN1C(=O)S/C(=C/c2cccnc2)C1=O	?	i	i	?	-91
Cn1c(=O)c2c(-c3ccccc3Br)n(C(C)(C)C)cc2n(C)c1=O	12µM	nt	nt	16µM	nt
Cc1ccc([C@H]2C(C(=O)O)=CC[C@@H](c3ccc(Cl)c(Cl)c3)N2S(=O)(=O)c2ccc(C)cc2)cc1	?	i	i	?	i
O=C(COn1nnc2ccc(C(F)(F)F)cc21)Nc1c(Cl)cccc1Cl	i	i	i	i	?
CCN1CCN(c2cc(C)c3cc(NC(=O)c4cccc(C(F)(F)F)c4)ccc3n2)CC1	13µM	nt	nt	10µM	nt
CCN1CCN(c2cc(C)c3cc(NC(=O)c4ccc(OC)c(OC)c4)ccc3n2)CC1	16µM	?	i	15µM	i
Cc1csc2ncnc(N3CCN(C(=O)Nc4ccc(OC(F)(F)F)cc4)CC3)c12	5.8µM	i	?	10µM	-71
CNS(=O)(=O)c1cccc(C(=O)NNC(=O)c2ccc(COc3ccccc3)cc2)c1	?	i	i	i	i
Cc1ccc(C(C)NC(=O)c2cc3cc(Br)ccc3oc2=N)cc1 (centres undefined)	20.6µM	i	i	23.1µM	i
c1ccc2[nH]c(-c3ccc4c(c3)OCO4)nc2c1	18µM	26µM	26µM	?	nt
Cc1ccc(CN2C(=O)CSC(C)C2=O)cc1 (centres undefined)	i	i	i	i	i
O=C(CCCCCN1C(=O)c2ccccc2C1=O)NCc1ccccn1	i	i	i	i	i
CCC(=O)c1ccc(OCCSc2ncccn2)cc1	18µM	i	i	?	i
CC(C)(C)c1ccc(C(=O)Nc2nnc(C3=COCCO3)o2)cc1	16µM	i	i	13µM	i
C/C(NC1CCCCC1)=C(/C#N)C(=O)NCCN1CCOCC1	i	i	i	i	i
O=C1CCc2cc(NS(=O)(=O)c3ccc(Br)cc3)cc3c2N1CC3	i	i	i	i	i
SMILES	TDP1 cell noCPT	HT1080 IDH1KD tx	HT1080-NT tox	TDP1 cell CPT	IL-1B inflam inh
COc1ccc(Cc2noc(-c3ccc([N+](=O)[O-])cc3)n2)cc1OC	?	i	i	26µM	i
COc1ccc(-c2nc3ccc(NC(C)=O)cc3c(=O)n2Cc2ccccc2)cc1COc1ccc(NC(C)=O)cc1	11.2µM	i	i	?	nt
COc1ccc(CNC(=O)C2CCN(c3nc4ccccc4[nH]3)CC2)cc1OC	i	nt	nt	i	nt
C/C(=N\Nc1ccc(Cl)cc1)c1c(O)cc(C)oc1=O	i	23µM	?	i	i
Cc1c(C(=O)N2CCN(S(=O)(=O)c3cccs3)CC2)oc2ccc(F)cc12	16.4µM	i	i	?	i
COc1cc(NC(=O)COc2ccccc2C)ccc1NC(=O)c1ccco1	i	i	i	i	i
CCc1ccccc1S(=O)(=O)Cc1ccc(C(=O)NCc2cccs2)o1	?	i	i	18µM	i
Cc1ccc(C)c(N2CCN(c3ncccc3[N+](=O)[O-])CC2)c1	i	i	i	i	-51
NS(=O)(=O)c1ccc(Cl)cc1[N+](=O)[O-]	?	i	i	i	i

Screening data from PubChem.
